Results filed as inconclusive are left out. The source made the active and inactive calls. The call rests on the fitted dose curve; in most records, active means well fitted cell-killing curve with a large enough effect; inconclusive means small, poorly fitted or top-dose-only effect, or effect the other way; inactive means flat fitted curve, though single readings scatter. Where a SMILES comes first, the peptide text is derived from it. The star is where a group is joined. AMC = Cc1cc(=O)oc2cc(N*)ccc12; Cbz = O=C(OCc1ccccc1)*
How the values were obtained:
Experiment in all cases: Primary qHTS to identify gynecologic anti-cancer compounds using libraries of approved drugs and bioactive compounds (AID 1345084); further: nearly all actives have a fitted effect of over 55% in size
Settings in all cases: Gynecologic cancer cell panel viability, ATPlite luminescence, 48 h; series mostly up to 57.5 µM
PA-1 = tested on: PA-1
Summary of the method: (§1)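 ATP-based viability (ATPlite), 1,000 cells/well, 16 h pre-incubation, 48 h compound at 37 C, 5% CO2, 15 min RT before read.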

SKOV3 = tested on: SKOV3
Summary of the method: as §1

Tov-21-G = tested on: Tov-21-G
Summary of the method: as §1

Tov112D = tested on: Tov112D
Summary of the method: as §1

Measured: Potency

COC(=O)C(CC1(O)c2ccccc2N2C(=O)C(CC(C)C)NC21)n1cnc2ccccc2c1=O (stereo not given)
inactive: PA-1 | SKOV3 | Tov-21-G | Tov112D

COc1ccc(Oc2c(Cl)cnn(C3c4ccccc4-c4ccccc43)c2=O)cc1
inactive: PA-1 | SKOV3 | Tov-21-G | Tov112D

CC(C)CC(c1c(O)c(C=O)c(O)c(C=O)c1O)C1CCC(C)(O)C2CC(C(C)(C)O)CCC12C (stereo not given)
inactive: PA-1 | SKOV3 | Tov-21-G | Tov112D

C=C1CC2C3(C)C(O)CC(=O)C(C)(C)C3C(O)C(OC(C)=O)C2(C)C2C(=O)OC(C)(C(=O)OC)C(=O)C12C (stereo not given)
inactive: PA-1 | SKOV3 | Tov-21-G | Tov112D

Cc1cc(=O)oc2cc(NC(=O)[C@H](CCC(=O)O)NC(=O)[C@H](CC(C)C)NC(=O)[C@H](CC(C)C)NC(=O)OCc3ccccc3)ccc12 (Cbz-Leu-Leu-Glu-{AMC})
inactive: PA-1 | SKOV3 | Tov-21-G | Tov112D

— PubChem BioAssay (NCATS)
